In PubChem BioAssay AID434973 (Sanford-Burnham Center for Chemical Genomics, 2010):
Out of some 330,000 compounds screened, about 4,900 (1.5%) were called active. Only a selection was taken, and actives are over-represented in it overall. Unmarked numbers belong to inactive results.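 Rule for the calls: active = inhibition above about 50% at the single test dose (limit read from the data); inactive = the rest.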

Target: Sentrin-specific protease 7 (Homo sapiens) (UniProt Q9BQF6)
Assay: blockers of human SENP7 peptidase activity – biochemical, luminescence, uHTS, primary screen (AID 434973);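 note: plate controls were DMSO with enzyme for no effect and no enzyme buffer wells for full effect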
Settings: recombinant SENP7, Z-RLRGG-aminoluciferin luminescence, 40 min; at 5 µM; stronger effect = higher value

In order of rising inhibition:
1. Cc1nonc1NC(=O)c1oc2ccccc2c1C  -17.1%
2. N/C(=N\OC(=O)c1cc(-c2ccccc2)nc2ccccc12)c1ccncc1  -11.9%
3. Cc1nc(-c2ccc(F)cc2)c(CC(=O)N(C)CC(=O)Nc2c(C)cccc2C)s1  -11.8%
4. CCCCCCc1cc2cc(-c3nnc(-c4ccccc4)o3)c(=O)oc2cc1O  -10.4%
5. CCOC(=O)c1cnc(COc2ccccc2Cl)[nH]c1=O  -8.27%
6. COc1cc(NC(=O)c2cncc(-c3ccc(C#N)cc3)c2)cc(C(=O)Nc2cccc(C(F)(F)F)c2)c1  -7.54%
7. CCN(CC(=O)Nc1ccc(NC(C)=O)cc1)C(=O)CSC(=S)N1CCCC1  -7.39%
8. O=C(COC(=O)c1ccc(O)cc1)Nc1nccs1  -6.7%
9. COC(=O)c1oc2ccc(Br)cc2c1NC(C)=O  -6.53%
10. CCCc1cc(=O)oc2c(C)c(OCC(=O)N3CCC(C(=O)O)CC3)ccc12  -6.34%
11. CCOC(=O)C(NC(=O)CC(C)C)(Nc1sc2c(c1C(N)=O)CCCC2)C(F)(F)F (stereo not given)  -5.57%
12. COc1ccc(C/C(C)=N/NC(=O)c2cc(C)oc2C)cc1  -5.26%
13. COc1cc(C(=O)N2CCN(C)CC2)cc(OC)c1OC  -4.77%
14. Cc1ccc(CNC(=O)Cn2cnc3c(NCc4ccccc4)ncnc32)o1  -4.15%
15. Cn1c(COc2ccc(Cl)cc2)nc2ccccc2c1=O  -3.98%
16. OCCC1CN(Cc2cccc(O)c2)CCN1CCc1ccccc1 (stereo not given)  -3.9%
17. Cc1ccccc1N/N=C/c1ccc(N2CCOCC2)cc1  -3.84%
18. COc1ccc2cc(C(=O)C3CCCN(C(=O)c4sc(C)nc4C)C3)ccc2c1 (stereo not given)  -3.44%
19. CCOC(=O)N1CCN(C(=O)COc2ccc3oc4c(c3c2)CCCC4)CC1  -3.39%
20. COc1ccc(C(=O)COC(=O)Cn2cnc3c2c(=O)n(C)c(=O)n3C)c(OC)c1  -3.24%
21. Cc1c(Cl)cccc1NC(=O)NCCCN1CCCC1=O  -2.59%
22. COc1cc(CNC2CCCCC2)c(Br)cc1OC1CCCC1  -2.57%
23. O=C(/C=C/c1ccc2c(c1)OCO2)NCc1ccc(F)cc1  -2.53%
24. COc1ccc(N2CC(C(=O)NCCN3C(=O)S/C(=C\c4cccnc4)C3=O)CC2=O)c(OC)c1 (stereo not given)  -2.06%
25. C=C(Cl)COC(=O)C1C2C=CC(C2)C1C(=O)O (stereo not given)  -1.65%
26. Cc1ccc(/C(N)=N/OC(=O)COc2ccc(Cl)c(C)c2)cc1  -1.43%
27. CCOc1cc(/C=C/c2nc3ccccc3c(=O)[nH]2)cc(Br)c1OC  -1.26%
28. Cn1c(N)c(C(=O)COC(=O)C23CC4CC(CC(C4)C2)C3)c(=O)n(C)c1=O  -1.02%
29. COc1ccc(C(=O)Nc2nc(-c3ccc(OC)cc3)c(-c3ccc([N+](=O)[O-])cc3)s2)cc1  -0.702%
30. O=C(c1ccc(CS(=O)(=O)c2ccccc2)o1)N1CCN(c2ccccc2)CC1  -0.219%
31. CC(C)c1ccc(NC(=O)CCN2C(=O)c3ccc([N+](=O)[O-])cc3C2=O)cc1  -0.0494%
32. O=C(Cn1c(COc2ccccc2)nc2ccccc21)Nc1cc(Cl)c(Cl)cc1Cl  -0.0494%
33. CCOC(=O)c1cnc2sccn2c1=O  0.0796%
34. O=C(CCn1ccc([N+](=O)[O-])n1)Nc1nccs1  0.106%
35. Cc1ccc(/C=N/NC(=O)C(NC(=O)c2ccccc2)c2n[nH]c(=O)c3ccccc23)cc1 (stereo not given)  0.556%
36. CSCCC(NC(=O)C1CCC(C)CC1)C(=O)NCc1ccco1 (stereo not given)  0.735%
37. CC(C)CCOc1ccc(C(=O)C[N+]2(C)CCOCC2)cc1  0.789%
38. COc1ccc(C(C)NC(=O)C2CCCC2)cc1 (stereo not given)  1.04%
39. CCN(CC(=O)NCC(=O)Nc1cccc(C)c1C)Cc1ccccc1  1.52%
40. COC(=O)[C@]1(Cc2ccccc2)N[C@H](CN(C)S(=O)(=O)c2ccc(F)cc2)[C@@H]2C(=O)N(Cc3ccccc3)C(=O)[C@@H]21  1.87%
41. O=C(NNc1ccccc1Cl)C(O)(c1cccc(C(F)(F)F)c1)c1cccc(C(F)(F)F)c1  1.97%
42. O=C1C=C(c2ccnc3cc(Cl)ccc23)C[C@@H](c2ccc3c(c2)OCO3)C1  2.03%
43. O=C(CN1C(=O)NC2(CCCC2)C1=O)OCCOc1ccc(F)cc1  2.48%
44. CC(=O)N1CCN(S(=O)(=O)c2ccc(C)c([N+](=O)[O-])c2)C1C(C)C (stereo not given)  2.77%
45. COc1cccc(C(=O)NNC(=O)c2cccc(F)c2)c1  3.09%
46. CCOc1ccc(C(O)Cc2nc3ccccc3n2C)cc1 (stereo not given)  3.12%
47. CCN(CC)CCCNC(=O)COc1ccc2oc3c(c2c1)CCCC3  3.16%
48. O=C(NC(Nc1nc2ccc([N+](=O)[O-])cc2s1)(C(F)(F)F)C(F)(F)F)c1ccccc1  3.23%
49. CNc1[nH]ncc1[N+](=O)[O-]  3.45%
50. Cc1ccc(OCC(=O)Nc2ccccc2Sc2ccc(Cl)cc2)c([N+](=O)[O-])n1  3.81%
51. O=C(NN=Cc1ccc(N2CCOCC2)cc1)c1cc2ccccc2cc1O  4.23%
52. COc1ccc(OC)c2[nH]c(=O)c(CCNC(=O)C(=O)c3c[nH]c4ccccc34)cc12  4.26%
53. COc1ccccc1N(CC(=O)Nc1ccccc1C(=O)N1CCCC1)S(C)(=O)=O  5.42%
54. CN(C)c1cc(-c2ccc(F)cc2)oc(=O)c1Cl  5.73%
55. COC(=O)c1sccc1NS(=O)(=O)c1ccc(F)cc1F  6.45%
56. COc1ccc(N(CC(=O)NC2CCCCC2)C(=O)CNC(=O)c2ccco2)c(OC)c1  6.97%
57. CCOC(=O)c1cc2cc3ccccc3cc2oc1=O  7.03%
58. Cc1cc(NC(=O)C(C)SCC(=O)Nc2ccccc2N2CCCCC2)no1 (stereo not given)  7.37%
59. COc1cc(Cl)c(C)cc1NC(=O)CN1CCCCCC1  7.89%
60. COc1ccc(N2CCN(C(=O)c3cn(C)c4ccc(S(=O)(=O)N5CCOCC5)cc4c3=O)CC2)cc1  8.09%
61. CC(NCc1ccccc1OC1CCCC1)c1ccccc1 (stereo not given)  8.44%
62. COC(=O)c1cccc(-n2[nH]nnc2=S)c1  8.95%
63. Cc1ccnc(NC(=O)Cn2ccc([N+](=O)[O-])n2)c1  10%
64. Cc1noc(C)c1C(=O)NCCc1ccc(S(N)(=O)=O)cc1  10.1%
65. CSCCC1NC2(C(=O)Nc3ccc(Cl)cc32)[C@@H]2C(=O)N(C3CCCC3)C(=O)[C@H]12 (stereo not given in full)  10.2%
66. O=C(Nc1ccc(Cl)cc1)Nc1ccc(C(=O)N2CCOCC2)cc1  11.1%
67. O=c1[nH]c(/C=C\c2cccc(C(F)(F)F)c2)nc(O)c1[N+](=O)[O-]  11.2%
68. O=C(Oc1ccccc1)Oc1ccc2c(c1)oc(=O)c1ccccc12  11.6%
69. CCCc1cc(=O)oc2c(C)c(OCC(=O)NCc3ccccn3)ccc12  12.3%
70. O=C(O)c1ccccc1NC(=S)NC(NC(=O)c1ccccc1[N+](=O)[O-])C(Cl)(Cl)Cl (stereo not given)  14%
71. Cc1ccc(CSc2ccc(S(=O)(=O)N3CCCCC3)cn2)cc1  14.9%
72. CC(C)n1c(COc2ccccc2)nc2ccccc21  15%
73. Cc1nn(C)c(C(=O)NNC(=S)NC2CCCCC2)c1Cl  15.8%
74. Cc1cccc(NC(=O)Nc2ccc3c(c2)OCO3)n1  17%
75. Cc1ccc(/C=N/NC(=O)c2cc3ccccc3cc2O)o1  19%
76. Cc1cc(C(=O)N/N=C\C(Br)=C\c2ccccc2)c(C)o1  21.1%
77. CCCC(=O)N(CCN1CCOCC1)c1nc2ccc(OCC)cc2s1  28.1%

`Cc1c(C(=O)Nc2ccccn2)oc2ccc(Br)cc12` was tested, and the inhibition was 65.6% (active).
For `Cc1cccc(NC(=O)/C=C/c2ccc3c(c2)OCO3)n1`, the inhibition was 78% (active).
With `Cc1c(Cl)cccc1NC(=O)Nc1ccc(C(=O)N2CCCC2)cc1` the inhibition was 57% (active).
`Cc1cccc(/C(N)=N/OC(=O)c2ccccc2Cl)c1` was tested, and the inhibition was 98.2% (active).
In the case of `Cc1ccc(OCc2nc3ccccc3n2C)cc1`, the inhibition is reported as 59.7% (active).
`COCn1c(COc2ccccc2)nc2ccccc21` was tested, and the inhibition was 65.8% (active).
With `Cc1cc(C(=O)N/N=C/c2ccc(N3CCOCC3)cc2)c(C)o1` the inhibition was 85.5% (active).
With `CC(=C/c1ccccc1)/C=N/NC(=O)c1cc(C)oc1C` the inhibition was 73% (active).
`COc1cccc(C(=O)c2cc3ccc(O)cc3oc2=O)c1` was tested, and the inhibition was 100% (active).
In the case of `O=C(COc1ccc2oc3c(c2c1)CCCC3)Nc1ccccn1`, the inhibition is reported as 89.1% (active).
In the case of `Cc1cc(N=Nc2ccc3ccccc3c2)ccc1O`, the inhibition is reported as 97.5% (active).
In the case of `O=c1[nH]c(/C=C/c2cccc(Br)c2)nc2ccccc12`, the inhibition is reported as 65.8% (active).
With `CCOC(=O)c1cnc2[nH]c3ccccc3n2c1=O` the inhibition was 83.7% (active).
With `O=C(Cn1ccc([N+](=O)[O-])n1)NCc1cccs1` the inhibition was 71.3% (active).
For `CCOc1ccc2nc(C(=O)N3CCCC(C)C3)sc2c1` (stereo not given), the inhibition was 67.4% (active).
In the case of `O=c1oc2cc(O)ccc2cc1-c1ccc(F)cc1`, the inhibition is reported as 100% (active).
For `O=C(Nc1nc2ccc([N+](=O)[O-])cc2s1)c1ccncc1`, the inhibition was 85.8% (active).
With `CCCc1cc(=O)oc2c(C)c(OCC(=O)Nc3ccccn3)ccc12` the inhibition was 70.1% (active).
